{
  "source": "paper PMC12820563",
  "about": "“FoxP3 forms a head-to-head dimer in vivo and stabilizes its multimerization on adjacent microsatellites”",
  "note": "Over roughly 16,000 sequences, “rpm ratio (pull-down/input)” has its median near 0.5; the highest 2% begin near 5.5. The sample as a whole holds a higher share of the highest values than the screen did.",
  "data": [
    {"biological_target": "T1, MBP-FoxP3dN (Mus musculus, UniProt Q99JB6 188-423)", "T1 sequence": "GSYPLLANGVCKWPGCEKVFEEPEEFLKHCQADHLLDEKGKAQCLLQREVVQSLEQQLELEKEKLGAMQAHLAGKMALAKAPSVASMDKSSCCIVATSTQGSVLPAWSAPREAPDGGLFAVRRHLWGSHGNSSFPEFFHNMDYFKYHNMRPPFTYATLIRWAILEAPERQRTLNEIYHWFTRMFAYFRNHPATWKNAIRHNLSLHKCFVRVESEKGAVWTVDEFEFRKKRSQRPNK", "test": "PD-seq (MBP pull-down with sequencing); 20 mM Tris-HCl pH 7.5, 100 mM NaCl, 1.5 mM MgCl2, 0.4 uM protein, 0.1 uM dsDNA library, 30 min, room temperature, amylose pull-down; high values mean tight binding", "settings": "protein: recombinant; tags: His6-MBP; chain copies: 2; dsDNA, one strand shown", "outline": "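The N-terminus-lacking fragment of mouse FoxP3 or FoxP1 carried a His6-MBP tag and was expressed in E. coli. At 0.4 µM it was incubated with 0.1 µM Klenow-filled degenerate double-stranded DNA library for 30 min at room temperature in Tris pH 7.5 buffer with NaCl and MgCl2, and complexes were caught on amylose resin, washed three times, released with proteinase K, PCR-barcoded and Illumina-sequenced. Binding is reads-per-million enrichment of pull-down over input with replicates pooled.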", "values": [
      {"sequence": "GATGATTGTTCTCCCAGCTGATGAATTCGATGCATCGAGTAAACAAATTTTCCTAATCTTTCTGTTCAAGCGCCATCTAC", "binding signal": "1.84 RPM ratio (pull-down/input)"},
      {"sequence": "GATGATTGTTCTCCCAGCTGATGAATTGGGACTGTCGAGTAAACAAATTTTCCTAATCTTTCTGTTCAAGCGCCATCTAC", "binding signal": "0.673 RPM ratio (pull-down/input)"},
      {"sequence": "GATGATTGTTCTCCCAGCTGATGAATTGTTAGTGTCGAGTAAACAAATTTTCCTAATCTTTCTGTTCAAGCGCCATCTAC", "binding signal": "4.19 RPM ratio (pull-down/input)"},
      {"sequence": "GATGATTGTTCTCCCAGCTGATGAATTTCTTAGCTCGAGTAAACAAATTTTCCTAATCTTTCTGTTCAAGCGCCATCTAC", "binding signal": "0.342 RPM ratio (pull-down/input)"},
      {"sequence": "GATGATTGTTCTCCCAGCTGATGAATTGTCGTAGTCGAGTAAACAAATTTTCCTAATCTTTCTGTTCAAGCGCCATCTAC", "binding signal": "0.56 RPM ratio (pull-down/input)"},
      {"sequence": "GATGATTGTTCTCCCAGCTGATGAATTTGTATGCTCGAGTAAACAAATTTTCCTAATCTTTCTGTTCAAGCGCCATCTAC", "binding signal": "6.51 RPM ratio (pull-down/input)"},
      {"sequence": "GATGATTGTTCTCCCAGCTGATGAATTTCCTGTGTCGAGTAAACAAATTTTCCTAATCTTTCTGTTCAAGCGCCATCTAC", "binding signal": "0.352 RPM ratio (pull-down/input)"},
      {"sequence": "GATGATTGTTCTCCCAGCTGATGAATTCATTTGCTCGAGTAAACAAATTTTCCTAATCTTTCTGTTCAAGCGCCATCTAC", "binding signal": "2.92 RPM ratio (pull-down/input)"},
      {"sequence": "GATGATTGTTCTCCCAGCTGATGAATTTGGTTGTTCGAGTAAACAAATTTTCCTAATCTTTCTGTTCAAGCGCCATCTAC", "binding signal": "5.35 RPM ratio (pull-down/input)"},
      {"sequence": "GATGATTGTTCTCCCAGCTGATGAATTGTTTTACTCGAGTAAACAAATTTTCCTAATCTTTCTGTTCAAGCGCCATCTAC", "binding signal": "1.55 RPM ratio (pull-down/input)"},
      {"sequence": "GATGATTGTTCTCCCAGCTGATGAATTATTAGCGTCGAGTAAACAAATTTTCCTAATCTTTCTGTTCAAGCGCCATCTAC", "binding signal": "0.786 RPM ratio (pull-down/input)"},
      {"sequence": "GATGATTGTTCTCCCAGCTGATGAATTTTATGTCTCGAGTAAACAAATTTTCCTAATCTTTCTGTTCAAGCGCCATCTAC", "binding signal": "1.12 RPM ratio (pull-down/input)"},
      {"sequence": "GATGATTGTTCTCCCAGCTGATGAATTCCCTGCCTCGAGTAAACAAATTTTCCTAATCTTTCTGTTCAAGCGCCATCTAC", "binding signal": "0.312 RPM ratio (pull-down/input)"},
      {"sequence": "GATGATTGTTCTCCCAGCTGATGAATTTGTTGGTTCGAGTAAACAAATTTTCCTAATCTTTCTGTTCAAGCGCCATCTAC", "binding signal": "7.67 RPM ratio (pull-down/input)"},
      {"sequence": "GATGATTGTTCTCCCAGCTGATGAATTAGACTCCTCGAGTAAACAAATTTTCCTAATCTTTCTGTTCAAGCGCCATCTAC", "binding signal": "0.422 RPM ratio (pull-down/input)"},
      {"sequence": "GATGATTGTTCTCCCAGCTGATGAATTTAGTTAGTCGAGTAAACAAATTTTCCTAATCTTTCTGTTCAAGCGCCATCTAC", "binding signal": "2.54 RPM ratio (pull-down/input)"},
      {"sequence": "GATGATTGTTCTCCCAGCTGATGAATTAGTTCTGTCGAGTAAACAAATTTTCCTAATCTTTCTGTTCAAGCGCCATCTAC", "binding signal": "0.398 RPM ratio (pull-down/input)"},
      {"sequence": "GATGATTGTTCTCCCAGCTGATGAATTATTTTGCTCGAGTAAACAAATTTTCCTAATCTTTCTGTTCAAGCGCCATCTAC", "binding signal": "0.946 RPM ratio (pull-down/input)"},
      {"sequence": "GATGATTGTTCTCCCAGCTGATGAATTGTGAATGTCGAGTAAACAAATTTTCCTAATCTTTCTGTTCAAGCGCCATCTAC", "binding signal": "1.32 RPM ratio (pull-down/input)"},
      {"sequence": "GATGATTGTTCTCCCAGCTGATGAATTGATCAAATCGAGTAAACAAATTTTCCTAATCTTTCTGTTCAAGCGCCATCTAC", "binding signal": "0.304 RPM ratio (pull-down/input)"},
      {"sequence": "GATGATTGTTCTCCCAGCTGATGAATTAGTTTCTTCGAGTAAACAAATTTTCCTAATCTTTCTGTTCAAGCGCCATCTAC", "binding signal": "2.72 RPM ratio (pull-down/input)"},
      {"sequence": "GATGATTGTTCTCCCAGCTGATGAATTATGCTTGTCGAGTAAACAAATTTTCCTAATCTTTCTGTTCAAGCGCCATCTAC", "binding signal": "4.71 RPM ratio (pull-down/input)"},
      {"sequence": "GATGATTGTTCTCCCAGCTGATGAATTATGAAATTCGAGTAAACAAATTTTCCTAATCTTTCTGTTCAAGCGCCATCTAC", "binding signal": "0.632 RPM ratio (pull-down/input)"},
      {"sequence": "GATGATTGTTCTCCCAGCTGATGAATTTGCAGCATCGAGTAAACAAATTTTCCTAATCTTTCTGTTCAAGCGCCATCTAC", "binding signal": "1.6 RPM ratio (pull-down/input)"}
    ]}
  ]
}
